The results in this text go back to PubChem BioAssay (EPA / NIEHS).

SMILES strings stand for the structures. Inconclusive results are not listed. The source made the active and inactive calls. Rule for the calls, unless noted: active = hit-call score of the fitted dose curve at least 0.9, where 1 is the maximum; inconclusive = response in the unintended direction; inactive = score below 0.9.

The target of experiment [1] is Glucocorticoid receptor (Homo sapiens) (UniProt P04150). In words: ATG_GR_TRANS: Attagene TRANS-FACTORIAL HepG2 Assay for human Glucocorticoid Receptor (GR) (AID 2282978).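 Note: activators score as hits since higher reporter transcript over DMSO is fitted.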 The conditions noted are these: HepG2 Attagene TRANS GR reporter, mRNA transcription. Put shortly: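 Transient MRTU transfection of HepG2 (GAL4-UAS reporters, exogenous NR-GAL4 chimeras), 24 h dosing. Readout: reporter transcript via RT-PCR + capillary electrophoresis fluorescence. Positive direction vs DMSO baseline.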
Sequence of Glucocorticoid receptor (Homo sapiens) (P04150 whole entry, looked up, the tested form may be a part): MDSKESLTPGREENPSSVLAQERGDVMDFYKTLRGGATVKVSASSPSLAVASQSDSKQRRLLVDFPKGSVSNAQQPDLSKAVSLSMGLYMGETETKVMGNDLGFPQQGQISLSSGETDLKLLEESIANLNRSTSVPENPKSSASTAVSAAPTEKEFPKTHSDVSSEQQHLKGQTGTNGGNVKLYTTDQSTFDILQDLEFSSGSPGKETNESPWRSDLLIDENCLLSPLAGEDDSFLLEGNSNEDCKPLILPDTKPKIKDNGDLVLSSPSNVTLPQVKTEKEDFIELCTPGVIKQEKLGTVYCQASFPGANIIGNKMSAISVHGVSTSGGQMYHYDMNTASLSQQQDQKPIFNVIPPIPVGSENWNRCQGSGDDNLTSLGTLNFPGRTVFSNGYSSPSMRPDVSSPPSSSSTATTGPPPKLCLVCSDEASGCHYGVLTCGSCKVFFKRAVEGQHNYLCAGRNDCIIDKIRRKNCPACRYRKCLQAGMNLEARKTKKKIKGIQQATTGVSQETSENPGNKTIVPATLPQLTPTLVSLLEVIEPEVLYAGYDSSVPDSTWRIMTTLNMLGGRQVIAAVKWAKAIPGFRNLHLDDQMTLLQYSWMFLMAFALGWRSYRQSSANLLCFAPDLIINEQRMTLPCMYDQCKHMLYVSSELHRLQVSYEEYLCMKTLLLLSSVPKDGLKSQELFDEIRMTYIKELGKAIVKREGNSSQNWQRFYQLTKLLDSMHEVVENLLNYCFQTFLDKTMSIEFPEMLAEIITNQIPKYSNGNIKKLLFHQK

Experiment [2] has as its target Hepatocyte nuclear factor 4-alpha (Homo sapiens) (UniProt P41235). The experiment in a line: ATG_HNF4a_TRANS: Attagene TRANS-FACTORIAL HepG2 Assay for human Hepatocyte Nuclear Factor 4 alpha (HNF4a) (AID 2282982). The conditions noted are these: HepG2 HNF4a transactivation reporter, mRNA readout. A digest of the protocol:
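Transfected HepG2 reporter cells are dosed for 24 h; reporter RNA is reverse-transcribed, amplified, fluorescently labelled and HpaI-digested before CE sizing. Positive-direction fit against DMSO.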

Experiment [3] is described as follows: ATG_M_06_TRANS: Attagene TRANS-FACTORIAL HepG2 Assay for M06 Transcription Factor (Internal Marker) (AID 2282983). To be noted: HepG2 Attagene TRANS M06 internal marker reporter. A digest of the protocol: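 Measured by capillary electrophoresis of fluorescently labelled RT-PCR products, this endpoint reflects reporter mRNA in HepG2 cells harbouring exogenous NR-GAL4 reporter constructs after 24 h exposure, with DMSO as baseline.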

Experiment [4] in a line: ATG_M_32_TRANS: Attagene TRANS-FACTORIAL HepG2 Assay for M32 Transcription Factor (Internal Marker) (AID 2282984).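 For outcome: transcript level of a background control reporter unit measured by RT-PCR and capillary electrophoresis.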 To be noted: HepG2 Attagene TRANS M32 internal marker reporter. Put shortly: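 Using transiently transfected HepG2 cells exposed to test chemicals for 24 h, reporter transcripts are converted to labelled cDNA fragments and quantified by capillary electrophoresis. DMSO defines the activity baseline.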

Experiment [5] deals with Nuclear receptor subfamily 4 group A member 2 (Homo sapiens) (UniProt P43354). The experiment in a line: ATG_NURR1_TRANS: Attagene TRANS-FACTORIAL HepG2 Assay for human Nuclear Receptor Related Protein 1 (NURR1) (AID 2282985). To be noted: HepG2 Attagene TRANS reporter, mRNA readout. A digest of the protocol: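 Cells: HepG2, transiently transfected. Exposure: 24 h. Detection: fluorescence of labelled RT-PCR products separated by capillary electrophoresis; upward fit versus DMSO.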
Sequence of Nuclear receptor subfamily 4 group A member 2 (Homo sapiens) (P43354 whole entry, looked up): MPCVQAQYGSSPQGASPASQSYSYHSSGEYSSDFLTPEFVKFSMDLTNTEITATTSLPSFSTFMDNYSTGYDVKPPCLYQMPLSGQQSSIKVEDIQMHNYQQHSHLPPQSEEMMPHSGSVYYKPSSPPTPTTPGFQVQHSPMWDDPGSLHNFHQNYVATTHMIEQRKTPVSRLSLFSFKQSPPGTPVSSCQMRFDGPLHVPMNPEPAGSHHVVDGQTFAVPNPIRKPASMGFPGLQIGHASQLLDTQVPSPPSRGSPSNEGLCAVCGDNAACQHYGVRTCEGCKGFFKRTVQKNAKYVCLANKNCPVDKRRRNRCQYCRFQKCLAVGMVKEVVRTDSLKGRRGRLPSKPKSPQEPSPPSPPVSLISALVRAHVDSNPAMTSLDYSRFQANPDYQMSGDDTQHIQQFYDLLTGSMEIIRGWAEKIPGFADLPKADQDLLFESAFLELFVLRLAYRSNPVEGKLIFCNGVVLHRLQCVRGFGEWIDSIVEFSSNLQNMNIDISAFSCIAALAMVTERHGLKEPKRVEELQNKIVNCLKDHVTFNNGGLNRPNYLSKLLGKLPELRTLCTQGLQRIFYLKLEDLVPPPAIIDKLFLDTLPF

The target in experiment [6] is Transcriptional activator Myb (Homo sapiens) (UniProt P10242). The experiment in a line: ATG_Myb_CIS: Attagene CIS-FACTORIAL HepG2 Assay for human Myeloblastosis (Myb) Proto-Oncogene Transcription Factor (AID 2282986; active = hit-call score of the fitted dose curve at least 0.9, where 1 is the maximum; inactive = score below 0.9). To be noted: HepG2 Attagene CIS-FACTORIAL Myb reporter transcription; actives raise or lower the signal. Put shortly: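 HepG2, transient MRTU transfection (cis-element promoters, endogenous TF activity), 24 h compound exposure. Readout: reporter mRNA via RT-PCR, 6-FAM labeling, HpaI digest, capillary electrophoresis. Gain/loss fit vs DMSO.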
Sequence of Transcriptional activator Myb (Homo sapiens) (P10242 whole entry, looked up): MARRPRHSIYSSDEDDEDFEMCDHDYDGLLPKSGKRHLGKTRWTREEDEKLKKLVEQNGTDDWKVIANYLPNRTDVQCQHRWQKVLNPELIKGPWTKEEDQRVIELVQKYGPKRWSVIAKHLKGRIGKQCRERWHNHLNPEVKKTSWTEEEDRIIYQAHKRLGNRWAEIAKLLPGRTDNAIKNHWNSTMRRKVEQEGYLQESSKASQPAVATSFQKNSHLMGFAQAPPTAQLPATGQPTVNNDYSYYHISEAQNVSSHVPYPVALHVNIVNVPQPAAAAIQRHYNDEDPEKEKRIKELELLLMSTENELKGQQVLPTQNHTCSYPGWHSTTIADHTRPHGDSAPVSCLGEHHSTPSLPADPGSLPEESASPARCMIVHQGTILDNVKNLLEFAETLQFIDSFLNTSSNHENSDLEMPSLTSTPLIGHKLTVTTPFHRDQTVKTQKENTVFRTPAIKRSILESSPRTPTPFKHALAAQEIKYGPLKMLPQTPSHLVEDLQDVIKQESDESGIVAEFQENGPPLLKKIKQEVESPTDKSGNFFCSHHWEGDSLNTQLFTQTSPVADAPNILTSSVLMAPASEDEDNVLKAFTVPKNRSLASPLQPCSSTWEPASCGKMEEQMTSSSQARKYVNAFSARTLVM

Experiment [7] deals with Nuclear respiratory factor 1 (Homo sapiens) (UniProt Q16656). The experiment in a line: ATG_NRF1_CIS: Attagene CIS-FACTORIAL HepG2 Assay for human Nuclear Respiratory Factor 1 (NRF1) Orphan Gene (AID 2282987; active = hit-call score of the fitted dose curve at least 0.9, where 1 is the maximum; inactive = score below 0.9). To be noted: HepG2 NRF1 cis-element reporter, Attagene multiplex; actives raise or lower the signal. Put shortly:
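Endogenous NRF1-driven reporter transcription measured in transiently transfected human HepG2 liver cells. Readout: reporter mRNA by RT-PCR and capillary electrophoresis with fluorescence detection, 24 h post-dosing. Gain or loss of signal fitted relative to DMSO baseline.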

Experiment [8] concerns the target Bile acid receptor (Homo sapiens) (UniProt Q96RI1). In words: ATG_FXR_TRANS: Attagene TRANS-FACTORIAL HepG2 Assay for Farnesoid X Receptor (FXR) (AID 2282979).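 Note: hits raise reporter mRNA above DMSO so AC50 marks FXR activation.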 The conditions noted are these: HepG2 Attagene TRANS FXR-GAL4 reporter transcription. Put shortly: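 Chimeric FXR-GAL4 activity in transiently transfected human HepG2 liver cells is scored as induction of reporter mRNA after 24 h of dosing. Detection uses RT-PCR with fluorescent labelling and capillary electrophoresis, with DMSO serving as baseline.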

Experiment [9] concerns the target Oxysterols receptor LXR-alpha (Homo sapiens) (UniProt Q13133). In words: ATG_LXRa_TRANS: Attagene TRANS-FACTORIAL HepG2 Assay for human Liver X Receptor alpha (LXRa) (AID 2282980). To be noted: HepG2 Attagene TRANS reporter, LXRa transactivation. Put shortly:
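Transient HepG2 transfectants, 24 h dosing, RT-PCR/CE mRNA reporter quantitation; gain-of-signal vs DMSO.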

Experiment [10] has as its target Oxysterols receptor LXR-beta (Homo sapiens) (UniProt P55055). The experiment in a line: ATG_LXRb_TRANS: Attagene TRANS-FACTORIAL HepG2 Assay for human Liver X Receptor beta (LXRb) (AID 2282981). To be noted: HepG2 Attagene TRANS GAL4-LXRb reporter, mRNA. A digest of the protocol:
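Cells: HepG2, transiently transfected with GAL4-UAS reporter units plus LXRb-Gal4 fusion. Treatment: 24 h. Detection: reporter mRNA by RT-PCR, 6-FAM labelling, HpaI digestion, capillary electrophoresis.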

Sequence of Hepatocyte nuclear factor 4-alpha (Homo sapiens) (P41235 whole entry, looked up): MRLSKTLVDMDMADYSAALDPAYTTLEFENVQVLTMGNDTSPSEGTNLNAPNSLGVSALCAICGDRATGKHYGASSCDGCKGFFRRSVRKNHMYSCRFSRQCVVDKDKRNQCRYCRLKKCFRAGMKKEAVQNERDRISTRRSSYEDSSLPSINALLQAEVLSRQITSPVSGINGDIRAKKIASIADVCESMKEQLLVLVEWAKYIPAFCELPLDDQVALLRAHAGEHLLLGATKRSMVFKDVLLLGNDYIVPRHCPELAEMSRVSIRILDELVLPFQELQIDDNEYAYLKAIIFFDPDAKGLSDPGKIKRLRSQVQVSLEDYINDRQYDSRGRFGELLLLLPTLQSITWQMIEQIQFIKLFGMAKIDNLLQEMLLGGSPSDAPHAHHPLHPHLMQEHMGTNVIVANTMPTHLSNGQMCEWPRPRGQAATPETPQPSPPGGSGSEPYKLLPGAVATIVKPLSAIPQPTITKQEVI
Sequence of Oxysterols receptor LXR-beta (Homo sapiens) (P55055 whole entry, looked up, the tested form may be a part): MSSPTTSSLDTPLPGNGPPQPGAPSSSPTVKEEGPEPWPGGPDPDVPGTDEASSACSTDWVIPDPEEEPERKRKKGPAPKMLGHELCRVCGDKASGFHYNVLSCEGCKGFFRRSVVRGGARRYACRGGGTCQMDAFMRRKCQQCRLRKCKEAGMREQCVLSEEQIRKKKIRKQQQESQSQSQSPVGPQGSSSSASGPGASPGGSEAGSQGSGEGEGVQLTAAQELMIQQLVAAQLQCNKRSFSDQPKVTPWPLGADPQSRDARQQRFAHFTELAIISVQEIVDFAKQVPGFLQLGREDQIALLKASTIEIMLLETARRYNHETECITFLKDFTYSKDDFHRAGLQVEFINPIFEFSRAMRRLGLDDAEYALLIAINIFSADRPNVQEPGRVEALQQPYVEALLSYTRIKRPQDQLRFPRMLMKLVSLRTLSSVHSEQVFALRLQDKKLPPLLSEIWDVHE
Sequence of Bile acid receptor (Homo sapiens) (Q96RI1 whole entry, looked up, the tested form may be a part): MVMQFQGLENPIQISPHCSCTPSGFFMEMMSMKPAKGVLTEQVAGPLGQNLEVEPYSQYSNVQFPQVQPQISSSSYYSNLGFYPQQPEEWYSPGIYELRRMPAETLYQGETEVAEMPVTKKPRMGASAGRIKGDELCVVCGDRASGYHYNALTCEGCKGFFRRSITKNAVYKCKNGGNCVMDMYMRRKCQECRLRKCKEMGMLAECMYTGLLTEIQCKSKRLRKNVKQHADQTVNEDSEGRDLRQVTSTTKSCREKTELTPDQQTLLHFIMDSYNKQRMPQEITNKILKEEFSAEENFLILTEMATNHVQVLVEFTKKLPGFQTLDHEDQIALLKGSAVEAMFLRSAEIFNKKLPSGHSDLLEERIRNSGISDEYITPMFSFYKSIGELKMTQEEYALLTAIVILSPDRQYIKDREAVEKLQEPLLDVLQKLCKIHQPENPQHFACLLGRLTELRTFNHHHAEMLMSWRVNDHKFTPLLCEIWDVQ
Sequence of Oxysterols receptor LXR-alpha (Homo sapiens) (Q13133 whole entry, looked up): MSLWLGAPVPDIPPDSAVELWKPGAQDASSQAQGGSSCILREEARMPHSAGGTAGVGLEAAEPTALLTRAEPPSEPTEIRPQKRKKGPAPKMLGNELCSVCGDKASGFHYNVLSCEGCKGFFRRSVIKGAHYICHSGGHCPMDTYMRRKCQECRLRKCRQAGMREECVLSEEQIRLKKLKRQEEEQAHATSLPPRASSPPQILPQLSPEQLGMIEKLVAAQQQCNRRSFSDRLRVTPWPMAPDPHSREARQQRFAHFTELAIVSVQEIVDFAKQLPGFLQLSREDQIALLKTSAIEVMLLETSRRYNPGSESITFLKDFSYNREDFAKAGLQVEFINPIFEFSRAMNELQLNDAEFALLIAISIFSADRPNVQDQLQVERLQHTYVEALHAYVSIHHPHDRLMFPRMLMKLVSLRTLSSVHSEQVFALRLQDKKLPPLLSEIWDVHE
Sequence of Nuclear respiratory factor 1 (Homo sapiens) (Q16656 whole entry, looked up): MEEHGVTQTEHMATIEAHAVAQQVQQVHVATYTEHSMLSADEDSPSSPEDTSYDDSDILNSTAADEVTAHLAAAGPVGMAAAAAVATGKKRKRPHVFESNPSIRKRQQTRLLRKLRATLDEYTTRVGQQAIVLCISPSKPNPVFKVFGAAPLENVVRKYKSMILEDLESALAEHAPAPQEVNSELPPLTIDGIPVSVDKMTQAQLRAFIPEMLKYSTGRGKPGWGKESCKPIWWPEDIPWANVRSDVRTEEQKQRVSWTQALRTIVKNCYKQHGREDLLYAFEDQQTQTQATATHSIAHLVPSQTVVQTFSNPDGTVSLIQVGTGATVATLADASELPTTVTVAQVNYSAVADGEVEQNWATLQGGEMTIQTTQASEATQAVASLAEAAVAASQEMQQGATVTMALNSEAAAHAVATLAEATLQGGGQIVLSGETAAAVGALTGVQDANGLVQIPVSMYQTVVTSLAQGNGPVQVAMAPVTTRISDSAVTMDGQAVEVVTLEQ

As to `CC(C)C(=O)C(C)C`, the outcome in experiment [1], in experiment [2], in experiment [3], in experiment [4], in experiment [5] and in [6] was inactive. The molecule was called inactive in experiment [7].

As to `CC(=O)CC(N)=O`, the result in experiment [1], in experiment [2], in experiment [3] and in experiment [4] was inactive.

With `Cc1ccc(C(C)c2ccc(C)c(C)c2)cc1C`, the molecule was classed as inactive in experiment [1], in experiment [5] and in experiment [7]. The AC50 in experiment [6] is 125 µM (active).

Consider `COCc1c(C(C)C)nc(C(C)C)c(/C=C/[C@@H](O)C[C@@H](O)CC(=O)O)c1-c1ccc(F)cc1`, for which the molecule was called inactive in [1], in experiment [2], in experiment [3], in [5], in experiment [6] and in experiment [7].

Regarding `OCCCS`, the result in [1], in experiment [2], in experiment [4], in [5], in experiment [6] and in [7] was inactive.

Turning to `CC(=O)Nc1ccc2c(c1)Cc1cc(NC(C)=O)ccc1-2`, the molecule was classed as inactive in experiment [1], in experiment [2], in [3], in [5], in [6] and in experiment [7].

For `c1cc(N(CC2CO2)CC2CO2)ccc1OCC1CO1` (stereo not given), the outcome in [8], in experiment [9], in experiment [10], in [2], in experiment [3] and in experiment [6] was inactive. In addition, in experiment [7], the molecule was classed as inactive.

Consider `CC(=O)C=CC1C(C)=CCC(C)C1(C)C` (stereo not given), for which the molecule was classed as inactive in experiment [1], in [2], in [3], in experiment [4], in experiment [5] and in experiment [6]. Moreover, the molecule was called inactive in experiment [7].

On to `CC=CCO`, for which the molecule was called inactive in experiment [1], in experiment [2], in [3], in experiment [4], in experiment [5] and in experiment [6]. Besides, the call in [7] was inactive.

For the molecule `CCN(Cc1cccc(S(=O)(=O)O)c1)c1ccc(C(=C2C=CC(=[N+](CC)Cc3cccc(S(=O)(=O)[O-])c3)C=C2)c2ccccc2)cc1`, the call in [9], in experiment [10], in experiment [2], in experiment [3], in experiment [4] and in experiment [5] was inactive. For the same molecule, the call in experiment [6] and in experiment [7] was inactive.

Regarding `C1=CCCC1`, the outcome in experiment [8], in experiment [3], in [4], in experiment [6] and in experiment [7] was inactive.

On to `O=C(Nc1ccccc1SSc1ccccc1NC(=O)c1ccccc1)c1ccccc1`, for which the outcome in experiment [9], in experiment [10], in [2], in [4], in [5] and in experiment [6] was inactive. Besides, the outcome in experiment [7] was inactive.

Take `CC/C=C\C/C=C\C/C=C\CCCCCCCC(=O)O`: the call in experiment [9], in experiment [10], in experiment [3], in experiment [4] and in experiment [6] was inactive.

Take `COC(=O)c1ccc2cc(C(=O)OC)ccc2c1`: the result in experiment [9], in experiment [10], in experiment [2], in experiment [3], in experiment [4] and in experiment [5] was inactive. The molecule was called inactive in experiment [6] and in [7].

As for `CC1=Nc2ccc3ccccc3c2C1(C)C`, the molecule was classed as inactive in [9], in [10], in experiment [2], in experiment [4], in experiment [5] and in [6]. Also, in [7], the molecule was called inactive.

With `CN(C)c1ccc(C(=N)c2ccc(N(C)C)cc2)cc1`, the call in experiment [9], in experiment [10], in experiment [2], in experiment [3], in experiment [5] and in experiment [6] was inactive. Also, the molecule was called inactive in experiment [7]. The AC50 in experiment [4] was 106 µM (active).

For the molecule `CC(=O)Oc1ccc(C(C)=O)cc1`, the result in experiment [8], in experiment [10], in experiment [4], in experiment [5], in experiment [6] and in [7] was inactive.

As to `Cc1ccc2c(c1)C(=O)c1ccccc1C2=O`, the molecule was called inactive in [9], in experiment [10], in [2], in [3], in [4] and in experiment [5]. The molecule was called inactive in experiment [7].

With `CC(C)(C)c1ccc(-c2ccc(C(C)(C)C)cc2)cc1`, the molecule was called inactive in experiment [9], in experiment [10], in experiment [2], in experiment [3], in experiment [4] and in experiment [7].

In the case of `CC=CC(F)(F)C(F)(F)C(F)(F)F`, the call in [9], in [10], in experiment [2], in experiment [3], in experiment [4] and in [5] was inactive. The call in [6] and in experiment [7] was inactive.

In the case of `CCc1ccc2c(c1)C(=O)c1ccccc1C2=O`, the call in experiment [9], in experiment [10], in experiment [3], in experiment [5], in [6] and in experiment [7] was inactive.

Take `COc1ccc(C(Cl)=C(c2ccc(OC)cc2)c2ccc(OC)cc2)cc1`: the result in experiment [9], in experiment [10], in experiment [2], in [4], in experiment [5] and in experiment [6] was inactive. Further, the call in [7] was inactive.

As to `CC(C)c1ccc2c(C(C)C)cc(C(C)C)c(S(=O)(=O)O)c2c1`, the molecule was classed as inactive in experiment [8], in experiment [4], in experiment [6] and in experiment [7]. In addition, in experiment [5], the AC50 was 48 µM (active).

Turning to `CCOC(=O)NNc1nncc2ccccc12`, the molecule was called inactive in experiment [8], in experiment [2], in [3], in [4], in [6] and in [7].

As to `COC(=O)c1sccc1S(N)(=O)=O`, the outcome in experiment [8], in [4], in experiment [5], in experiment [6] and in experiment [7] was inactive.

Take `COCC(C)N` (stereo not given): the molecule was classed as inactive in [8], in [9], in experiment [3], in [4], in experiment [5] and in experiment [6]. Also, the result in experiment [7] was inactive.

For `C1=Cc2ccccc2C1`, the call in experiment [9], in [10], in experiment [2], in [3] and in experiment [7] was inactive.
